Inconclusive results are not listed. Activity calls are given as the source filed them. Calls follow the shape of the full dose curve.
How the values were obtained:
[1] = target: Acetylcholinesterase (Homo sapiens) (UniProt P22303); assay: Acetylcholinesterase (AChE) small molecule antagonists: colormetric cell-based qHTS assay (AID 1347395); conditions: SH-SY5Y cells AChE activity, colorimetric (Ellman); series mostly up to 115 µM; also: nearly all actives have a fitted effect of over 30% in size
Chain of Acetylcholinesterase (Homo sapiens) (P22303 whole entry, looked up): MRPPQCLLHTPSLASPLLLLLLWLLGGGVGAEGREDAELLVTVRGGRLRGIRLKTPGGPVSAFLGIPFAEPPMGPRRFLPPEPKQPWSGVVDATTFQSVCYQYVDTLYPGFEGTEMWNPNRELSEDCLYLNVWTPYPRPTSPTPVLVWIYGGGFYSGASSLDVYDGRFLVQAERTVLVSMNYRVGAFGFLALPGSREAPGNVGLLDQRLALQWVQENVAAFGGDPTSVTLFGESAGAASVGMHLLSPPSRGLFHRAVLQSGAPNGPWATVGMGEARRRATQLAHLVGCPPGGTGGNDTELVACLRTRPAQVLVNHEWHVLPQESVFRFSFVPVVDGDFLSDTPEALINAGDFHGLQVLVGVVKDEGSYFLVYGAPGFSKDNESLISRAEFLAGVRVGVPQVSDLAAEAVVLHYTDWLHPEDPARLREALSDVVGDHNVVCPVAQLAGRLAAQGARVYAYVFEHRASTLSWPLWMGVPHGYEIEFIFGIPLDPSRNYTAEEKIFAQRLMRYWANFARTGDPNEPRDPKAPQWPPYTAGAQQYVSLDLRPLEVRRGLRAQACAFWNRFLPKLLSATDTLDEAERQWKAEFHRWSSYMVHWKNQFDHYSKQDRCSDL
Procedure, shortened: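 After overnight attachment at 37 C, SH-SY5Y cells get 30 min compound exposure; detection cocktail (acetylthiocholine, DTNB) then incubates 90 min at 37 C, and absorbance reflects AChE-generated thiocholine.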

[2] = target: Acetylcholinesterase (Homo sapiens) (UniProt P22303); assay: Acetylcholinesterase (AChE) small molecule antagonists: enzyme-based qHTS assay (AID 1347397); conditions: Potency: AChE enzyme activity inhibition; outcome: AChE enzyme activity inhibition; series mostly up to 115 µM; also: nearly all actives have a fitted effect of over 55% in size
Procedure, shortened: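 rhAChE 50 mU/mL (dispensed) + cpd or DMSO, 30 min RT; add DTNB/acetylthiocholine cocktail, 10 min RT; colorimetric thiocholine readout. qHTS, 1536-well format.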

[3] = target: Acetylcholinesterase (Homo sapiens) (UniProt P22303); assay: Acetylcholinesterase (AChE) small molecule antagonists: fluorescence cell-based qHTS assay (AID 1347398); conditions: SH-SY5Y cells; Potency: AChE activity; outcome: AChE activity; series mostly up to 115 µM; also: nearly all actives have a fitted effect of over 50% in size
Procedure, shortened: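 Read-out is Thiolite Green fluorescence at Ex/Em = 490/520 nm, formed by reaction with thiocholine released when cellular AChE in SH-SY5Y cells hydrolyzes acetylthiocholine. Compounds were preincubated 30 min at 37 C before substrate.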

[4] = target: Acetylcholinesterase (Homo sapiens) (UniProt P22303); assay: Acetylcholinesterase (AChE) small molecule antagonists: enzyme-based qHTS assay with human liver microsomes (AID 1347399); conditions: Potency: qHTS inhibition; outcome: qHTS inhibition; series mostly up to 115 µM; also: nearly all actives have a fitted effect of over 60% in size
Procedure, shortened: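 Recombinant human AChE (50 mU/mL in the enzyme mix) and human liver microsomes (0.25 mg/mL final) were preincubated with compound and NADPH (0.25 mg/mL final) for 30 min at 37 C. Acetylthiocholine/DTNB was then added; thiocholine was read colorimetrically after 10 min at room temperature.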

Measured: Potency

C=CC(=O)[O-].C=CC(=O)[O-].[Zn+2]
inactive: all assays above

CCCCCCCCCCCCSC
inactive: all assays above

C#CC(O)C(CC)CCCC (stereo unspecified)
inactive: all assays above

CCCCCCCCCCCC(=O)[O][Sn]([CH2]CCC)([CH2]CCC)[O]C(=O)CCCCCCCCCCC
inactive: all assays above

— PubChem BioAssay (Tox21)
